This is one part of the list. Records with an inconclusive call do not appear. Values without a mark were called inactive. Activity calls are given as the source filed them. Calls follow the shape of the dose curve; as a rule, active = well fitted curve in the direction sought with a large enough effect; inconclusive = small, poorly fitted or top-dose-only effect, or another doubt; inactive = no such curve, though single readings can be large; an effect the other way counts as inactive or inconclusive.

The target of the first experiment is Flap endonuclease 1 (Homo sapiens) (UniProt P39748). Nature of the experiment: qHTS Assay for the Inhibitors of FEN1: Confirmatory Assay for Cherry-picked Compounds (AID 720498). Also: potency is read from the fitted curve at half-maximal effect; nearly all actives have a fitted effect of over 60% in size. The conditions noted are these: FEN1 flap cleavage, TAMRA/BHQ2 fluorogenic DNA substrate. The method in brief: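 FEN1 at 10 nM was preincubated with compound for 15 min at room temperature, then 50 nM (final) double-flap DNA substrate was added. TAMRA fluorescence released from the BHQ-2-quenched flap was read at 0 and 15 min (ex 525/em 598 nm).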
Sequence of Flap endonuclease 1 (Homo sapiens) (P39748 whole entry, looked up): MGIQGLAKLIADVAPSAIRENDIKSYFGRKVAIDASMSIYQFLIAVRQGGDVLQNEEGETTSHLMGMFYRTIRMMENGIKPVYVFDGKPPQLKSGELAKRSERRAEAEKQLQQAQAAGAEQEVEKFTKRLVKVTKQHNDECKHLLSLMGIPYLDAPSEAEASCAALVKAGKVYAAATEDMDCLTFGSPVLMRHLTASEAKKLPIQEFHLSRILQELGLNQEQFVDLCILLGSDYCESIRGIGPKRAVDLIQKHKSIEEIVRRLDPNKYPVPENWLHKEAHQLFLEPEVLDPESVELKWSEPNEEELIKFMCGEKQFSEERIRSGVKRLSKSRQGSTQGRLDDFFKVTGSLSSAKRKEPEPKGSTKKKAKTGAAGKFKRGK
(In general: Quantitative high-throughput screening tests each substance at several concentrations.)
On to `CC(=O)Nc1ccc(Nc2c3ccccc3nc3ccccc23)cc1`, for which the Potency was 30.1 µM (active).
Still for that read-out and setting: with `O=[N+]([O-])c1ccc(C=Nc2ccc(Cl)cc2Cl)s1` the figure was 6.75 µM (active); with `CCN1CCN(CCCNC(=O)c2ccc3c(c2)sc2nc(-c4ccc(OC)cc4)cn23)CC1`, 33.8 µM (active); with `COc1cc(NC(=O)COC(=O)c2ccc([N+](=O)[O-])s2)cc(OC)c1OC`, 6.01 µM (active).
Still for that read-out and setting: in the case of `CC(=O)OC1CCC2(C)C(=CCC3C4CC(=O)N(O)C(=O)C4(C)CCC32)C1` (stereo unspecified) it was 23.9 µM (active); in that of `CCN(CC)c1ccc2cc(C(N)=O)/c(=N\NC(=O)c3ccncc3)oc2c1`, 33.8 µM (active).
Same read-out and setting: in the case of `c1ccc2cc3c(NCCN4CCOCC4)ccnc3cc2c1` it was 37.9 µM (active); in that of `CCN1CCN(CCNC(=O)c2ccc3c(c2)NC(=O)/C(=C\c2ccc(OC)c(OC)c2)S3)CC1`, 33.8 µM (active).
Turning to `O=C(CCNC(=O)c1ccccc1)NN=Cc1ccc(Br)o1`, the Potency was 84.9 µM (active).
Same read-out and setting: with `COc1nc(N=C(N)N)nc2c(C)cccc12` the figure was 33.8 µM (active).
Still for that read-out and setting: with `O=C(COC(=O)c1ccc([N+](=O)[O-])o1)NC12CC3CC(CC(C3)C1)C2` the figure was 8.49 µM (active).

Tested on in another experiment: not listed separately
Nature of the experiment: qHTS for Inhibitors of WRN Helicase: Thiazole Orange DNA Binding Counterscreen (AID 720499).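 Also: drop in dye fluorescence marks compound binding to DNA; % is scaled to controls: 0 for no effect and ±100 for the full control effect; nearly all actives have a fitted effect of over 60% in size.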 The conditions noted are these: thiazole orange DNA binding displacement, fluorescence; series mostly up to 57.1 µM; activity change, negative = inhibition: at the top concentration. The method in brief: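 Thiazole orange displacement counterscreen: compounds added to 50 nM unlabeled DNA with 100 nM ThO. Fluorescence (ex 480, em 530 nm) read after 15 min at room temperature; activity flags nonspecific DNA binding.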
As for `O=C(Nc1ccccc1)c1nnsc1S(=O)(=O)c1ccc(Cl)cc1`, the “activity change, negative = inhibition” value is -19.8%.
Still for that read-out and setting: with `O=c1[nH]c2ccccc2n2c(-c3ccccc3)nnc12` the figure was -11.6%; with `COc1ccc(Cl)cc1-c1cc(C(=O)Nc2cc(OC)c(OC)c(OC)c2)[nH]n1`, 150%.
The same measure, in the same setting: in the case of `CCOc1ccccc1C(=O)NCc1ccco1` it was -12.7%; in that of `CC1=NN(c2ccc(Cl)c(C(=O)O)c2)C(=O)/C1=C/c1ccc(-c2ccccc2[N+](=O)[O-])o1`, -6.2%.

For a further experiment, the target named is DNA polymerase kappa (Homo sapiens) (UniProt Q9UBT6). The experiment can be described thus: qHTS for Inhibitors of Polymerase Kappa: Confirmatory Assay for Cherry-picked Compounds (AID 720501). Also: potency is read from the fitted curve at half-maximal effect. The conditions noted are these: purified Pol-kappa, fluorescent strand-displacement substrate. The method in brief: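 10 nM human Pol-kappa was preincubated with compound 15 min at room temperature, then 50 nM (final) primer/template substrate with TAMRA-labeled reporter strand and BHQ-2-labeled template added. Fluorescence (Ex 525, Em 598 nm) read at 0 and 10 min.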
Sequence of DNA polymerase kappa (Homo sapiens) (Q9UBT6 whole entry, looked up): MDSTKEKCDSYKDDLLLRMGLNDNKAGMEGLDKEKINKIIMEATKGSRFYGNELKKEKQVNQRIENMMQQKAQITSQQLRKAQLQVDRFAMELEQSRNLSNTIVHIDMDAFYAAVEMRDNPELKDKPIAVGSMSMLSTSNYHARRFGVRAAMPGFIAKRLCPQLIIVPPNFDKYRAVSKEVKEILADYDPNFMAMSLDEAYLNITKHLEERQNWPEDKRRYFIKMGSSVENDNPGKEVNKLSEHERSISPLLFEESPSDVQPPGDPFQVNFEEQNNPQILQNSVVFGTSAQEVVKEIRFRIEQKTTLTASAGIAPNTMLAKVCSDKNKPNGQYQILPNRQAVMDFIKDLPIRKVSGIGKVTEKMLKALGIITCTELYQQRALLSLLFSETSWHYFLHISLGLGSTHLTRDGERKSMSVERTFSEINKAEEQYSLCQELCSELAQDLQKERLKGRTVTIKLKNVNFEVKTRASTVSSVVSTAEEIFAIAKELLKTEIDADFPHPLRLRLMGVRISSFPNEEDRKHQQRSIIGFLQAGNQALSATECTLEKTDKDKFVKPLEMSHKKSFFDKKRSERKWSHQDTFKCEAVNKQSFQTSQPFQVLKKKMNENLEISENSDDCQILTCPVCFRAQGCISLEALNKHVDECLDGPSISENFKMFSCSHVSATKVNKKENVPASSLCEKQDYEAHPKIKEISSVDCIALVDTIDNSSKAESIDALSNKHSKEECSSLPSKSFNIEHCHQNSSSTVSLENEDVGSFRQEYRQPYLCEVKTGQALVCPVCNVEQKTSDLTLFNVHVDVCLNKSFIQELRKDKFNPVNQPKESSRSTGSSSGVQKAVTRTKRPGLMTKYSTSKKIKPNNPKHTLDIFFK
For `Cc1ccc2cc(/C=N/Nc3ccc(C(=O)O)cc3)c(Cl)nc2c1`, the Potency was 26.7 µM (active).
`COc1ccc(CNC(=O)c2nnn(CC(=O)Nc3cc(C)cc(C)c3)c2N)cc1`: the Potency was 47.4 µM (active).
Turning to `COc1ccccc1C(=O)N/C(=C/c1ccco1)C(=O)Nc1ccc(C(=O)O)cc1`, the Potency is 15 µM (active).
Still for that read-out and setting: with `CCOc1ccccc1/C=c1\sc2nc(-c3ccco3)nn2c1=O` the figure was 47.4 µM (active); with `O=C(O)C1CCN(c2ccc([N+](=O)[O-])cc2[N+](=O)[O-])CC1`, 42.3 µM (active); with `NC(CSC(c1ccccc1)(c1ccccc1)c1ccc(-c2ccccc2)cc1)C(=O)O` (stereo unspecified), 67 µM (active).
Still for that read-out and setting: in the case of `O=C1NN(c2ccccc2)C(=O)/C1=C/c1ccc(-c2cccc(C(=O)O)c2)o1` it was 16.8 µM (active).
On the same count and under the same terms, with `O=C(O)c1ccc(NS(=O)(=O)c2ccc3c(c2)C(=O)c2cc(S(=O)(=O)Nc4ccc(C(=O)O)cc4)ccc2-3)cc1` the figure was 16.8 µM (active); with `COc1cc(/C=C2/C(=O)NN(c3ccc(F)cc3)C2=O)cc([N+](=O)[O-])c1O`, 37.7 µM (active).
For the molecule `CCc1nc2cccnc2n1-c1ccc(C(=O)O)cc1`, the Potency was 18.9 µM (active).

In another experiment the target is DNA polymerase eta (Homo sapiens) (UniProt Q9Y253). The experiment can be described thus: qHTS for Inhibitors of Polymerase Eta: Confirmatory Assay for Cherry-picked Compounds (AID 720502). Also: potency is read from the fitted curve at half-maximal effect. The conditions noted are these: Pol eta primer extension, TAMRA/BHQ fluorescence, 10 min. The method in brief: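 Human Pol eta (10 nM) was preincubated with compounds for 15 min at room temperature before adding 50 nM (final) DNA substrate: primer plus TAMRA reporter strand annealed to a BHQ-2-labeled template. Fluorescence (ex 525/em 598 nm) was read at 0 and 10 min.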
Sequence of DNA polymerase eta (Homo sapiens) (Q9Y253 whole entry, looked up): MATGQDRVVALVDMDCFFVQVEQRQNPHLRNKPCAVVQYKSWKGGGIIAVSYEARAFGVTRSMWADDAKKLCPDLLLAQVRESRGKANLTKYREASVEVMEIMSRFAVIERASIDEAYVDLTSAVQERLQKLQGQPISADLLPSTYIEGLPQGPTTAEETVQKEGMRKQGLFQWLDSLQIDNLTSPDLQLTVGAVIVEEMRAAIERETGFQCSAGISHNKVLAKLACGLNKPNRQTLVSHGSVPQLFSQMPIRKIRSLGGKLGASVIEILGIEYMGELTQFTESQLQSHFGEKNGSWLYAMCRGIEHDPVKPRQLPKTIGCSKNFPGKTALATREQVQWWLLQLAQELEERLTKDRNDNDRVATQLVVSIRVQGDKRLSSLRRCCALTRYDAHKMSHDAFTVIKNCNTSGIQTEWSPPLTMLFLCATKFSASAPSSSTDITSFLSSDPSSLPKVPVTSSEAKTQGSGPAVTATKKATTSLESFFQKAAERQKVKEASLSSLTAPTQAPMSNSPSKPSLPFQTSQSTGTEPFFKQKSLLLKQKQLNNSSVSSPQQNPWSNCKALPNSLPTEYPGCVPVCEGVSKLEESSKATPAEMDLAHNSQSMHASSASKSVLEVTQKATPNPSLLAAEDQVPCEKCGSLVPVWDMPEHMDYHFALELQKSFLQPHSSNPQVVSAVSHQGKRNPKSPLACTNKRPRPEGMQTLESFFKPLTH
As to `Cc1ccc2cc(/C=N/Nc3ccc(C(=O)O)cc3)c(Cl)nc2c1`, the Potency was 30.1 µM (active).
Take `NC(=O)CSc1nnc(NC(=O)c2ccc(Br)o2)s1`: the Potency was 26.9 µM (active).
The same measure, in the same setting: in the case of `O=C1Nc2ccc([N+](=O)[O-])cc2C1=Nc1cccc(CO)c1` it was 75.7 µM (active).
Same read-out and setting: with `COc1ccccc1C(=O)N/C(=C/c1ccco1)C(=O)Nc1ccc(C(=O)O)cc1` the figure was 53.6 µM (active).
Turning to `C=C(C)C(=O)O[C@H]1C/C(C)=C\C(=O)/C=C(\C)[C@H](O)[C@@H]2OC(=O)C(=C)[C@@H]21`, the Potency is 75.7 µM (active).
The same measure, in the same setting: with `CCOc1ccccc1/C=c1\sc2nc(-c3ccco3)nn2c1=O` the figure was 60.1 µM (active).
For the molecule `Cc1oc2c(C)c3oc(=O)c(CC(=O)N[C@@H](CC(C)C)C(=O)N[C@@H](Cc4ccccc4)C(=O)O)c(C)c3cc2c1C`, the Potency is 47.8 µM (active).
For the molecule `CCCN1CCN(C(=O)Cn2ncc3ccccc32)CC1`, the Potency is 75.7 µM (active).
In the case of `CC1CCN(c2ccc(S(=O)(=O)Nc3cc(C(=O)O)cc(C(=O)O)c3)cc2[N+](=O)[O-])CC1`, the Potency was 60.1 µM (active).
The same measure, in the same setting: with `NC(CSC(c1ccccc1)(c1ccccc1)c1ccc(-c2ccccc2)cc1)C(=O)O` (stereo unspecified) the figure was 75.7 µM (active).
The same measure, in the same setting: in the case of `C#Cc1ccc([C@@H]2C=C(C(=O)O)O[C@H](OCCCCO)C2)cc1` it was 84.9 µM (active); in that of `Cc1nnc(SCC(=O)Nc2ccc(S(=O)(=O)Nc3ccc(Cl)nn3)cc2)s1`, 53.6 µM (active).
On the same count and under the same terms, with `COC(=O)Cc1cc(=O)n(-c2nc3ccccc3s2)[nH]1` the figure was 84.9 µM (active).
Take `O=C1NN(c2ccccc2)C(=O)/C1=C/c1ccc(-c2cccc(C(=O)O)c2)o1`: the Potency is 30.1 µM (active).
Same read-out and setting: with `O=C(Cc1ccc(S(=O)(=O)N2CCCC2)s1)NC1CCCCCC1` the figure was 60.1 µM (active).
The same measure, in the same setting: in the case of `O=C(Nc1ccc(S(=O)(=O)Nc2nccs2)cc1)c1cc(-c2ccncc2)nc2ccccc12` it was 67.5 µM (active); in that of `Cc1ccc(NC(=O)c2cc(-c3ccc(C)o3)nc3ccccc23)nc1`, 75.7 µM (active); in that of `CCc1nc2cccnc2n1-c1ccc(C(=O)O)cc1`, 10.7 µM (active).
Consider `Cc1cc(C)cc(C(=O)NC2C(=O)N3C(C(=O)O)=C(CSc4nnc(C)s4)CSC23)c1` (stereo unspecified), for which the Potency was 26.9 µM (active).
For `CC1=NN(c2ccc(Cl)c(C(=O)O)c2)C(=O)/C1=C/c1ccc(-c2ccccc2[N+](=O)[O-])o1`, the Potency is 75.7 µM (active).

The values above are taken from PubChem BioAssay (NCATS).
